# Measurements reported in ChEMBL document CHEMBL3988442, “University of Dundee, Small-Polar-MMV Screening Library” (2021).
# About 1,000 (1.4%) of roughly 69,000 compounds showed an effect of 50% or more. This excerpt belongs to a sample that is enriched for strong results.
# System: Leishmania donovani
# Assay: Leishmania intramacrophage assay
# Type: functional, organism-based
# Design: scale not given: in the data most compounds retested in dose-response had high values
structure (smiles),measurement,setting,value
CCCc1noc(C2CC(=O)N(CCN(C)C)C2)n1 (stereo not given),Percent Effect,"30.3 µM, […]",24.39%
Cc1nc(S(=O)(=O)N2CCC3(CCCCC3)C2)cn1C,Percent Effect,"30.3 µM, […]",-11.17%
CCc1nccn1CCNC1CCN(c2nc3ccc(Cl)cc3s2)CC1,Percent Effect,"30.3 µM, […]",98.8%
CCC(C)Oc1ccc(CNCCc2c[nH]cn2)cc1Cl (stereo not given),Percent Effect,"30.3 µM, […]",99.79%
COc1cccc(-c2cccc(N3CCC(N[C@@H]4CCOC4)CC3)c2)c1,Percent Effect,"30.3 µM, […]",96%
Cn1ccnc1SCCNC1CCN(c2nc3ccccc3s2)CC1,Percent Effect,"30.3 µM, […]",43.39%
COc1ccc(C)cc1NC(=O)Nc1cnc(N2CCCC2)nc1,Percent Effect,"30.3 µM, […]",-0.2164%
O=C(O)C(F)(F)F.O=C(O)C(F)(F)F.c1ccc(O[C@H]2CO[C@@]3(CCN(Cc4ccc5c(c4)OCO5)C3)C2)nc1,Percent Effect,"30.3 µM, […]",57%
O=C1C(NCc2nnc3n2CCCC3)CCN1CC(F)(F)F (stereo not given),Percent Effect,"30 µM, 30.03 µM",-13.74%
CCc1nc2c(NCC3COc4ccccc4C3)ncnc2o1 (stereo not given),Percent Effect,"30.3 µM, […]",35.57%
CCN(CCO)C(=O)c1cc(Cn2c(C)nc3ccccc32)[nH]n1,Percent Effect,"30.3 µM, […]",22.11%
Cc1ccnc(N2CCC(NCCOc3ccccc3)CC2)n1,Percent Effect,"30.3 µM, […]",18.71%
Cn1ccnc1CN1CCC(F)(F)C2(CCN(c3cccnc3)C2)C1.O=C(O)C(F)(F)F.O=C(O)C(F)(F)F (stereo not given),Percent Effect,"30.3 µM, […]",69.63%
CC(=O)N1CCC(c2cncc(N3CCC(O)C3)n2)CC1 (stereo not given),Percent Effect,"30.3 µM, […]",8.685%
O=C(CC1CC1)NCc1cn2c(n1)CN(C(=O)C1CCOCC1)CC2,Percent Effect,"30.3 µM, […]",-40.34%
Cc1ccc(C)c(CSc2nnc(C(N)C(C)C)o2)c1.Cl (stereo not given),Percent Effect,"30.3 µM, […]",-13.85%
CN1CCN([C@@H]2CN(C(=O)CCOc3ccccc3)C[C@H]2O)CC1,Percent Effect,"30.3 µM, […]",23.88%
FC(F)(F)COc1cccc(-c2nc3c([nH]2)CCNC3)c1,Percent Effect,"30.3 µM, […]",27.16%
CCC(CNC(=O)NCc1cc[nH]n1)N1CCCC1 (stereo not given),Percent Effect,"30.3 µM, […]",10.3%
COC(=O)N1CCCC(C(=O)Nc2nc(C)c(SC)s2)C1 (stereo not given),Percent Effect,"30.3 µM, […]",9.664%
O=C1CCN(C(=O)c2csc(-c3ccc(C(F)(F)F)cc3)n2)CCN1,Percent Effect,"30.3 µM, […]",-4.65%
CCc1nc(C2CCCN2CCC(=O)N2CCc3ccccc32)no1 (stereo not given),Percent Effect,30 µM,-5.363%
Cc1cc(C(=O)Nc2nnn[nH]2)ccc1I,Percent Effect,"30.3 µM, […]",2.496%
O=C(O)C(F)(F)F.O=C(O)C(F)(F)F.O=C(O)C(F)(F)F.c1cncc(COCc2cncc3c2CCN(Cc2ccoc2)C3)c1,Percent Effect,"30.3 µM, […]",3.293%
Cc1nc(N2CCCC2)nc2c1CCN(C(=O)N1CCCC1)CC2,Percent Effect,"30.3 µM, […]",-2.559%
Cc1cc(C(=O)N2CCc3nc(N4CCCC4)nc(C)c3CC2)c(C)o1,Percent Effect,"30.3 µM, […]",44.41%
Cc1nc(N2CCCC2)nc2c1CCN(C(=O)c1ccoc1C)CC2,Percent Effect,"30.3 µM, […]",54.38%
CCn1ccc(C(=O)N2CCCC2(C)c2nc(C)cc(N(C)C)n2)n1 (stereo not given),Percent Effect,"30.3 µM, […]",26.06%
CC(C)CNC(=O)C(C)N1CCN(C2CCN(C(C)C)CC2)CC1 (stereo not given),Percent Effect,"30.3 µM, […]",19.26%
CCC(=O)N1CCC(c2nc(C)c3c(n2)N(C)CCC3)CC1,Percent Effect,"30.3 µM, […]",31.8%
CCN(CC)C(=O)CN1CCCC(c2nc(C)c3c(n2)N(C)CCC3)C1 (stereo not given),Percent Effect,"30.3 µM, […]",94.66%
CCN(CC)C(=O)CN1CCC(c2nc(C)c3c(n2)N(C)CCC3)CC1,Percent Effect,"30.3 µM, […]",-13.08%
CS(=O)(=O)NCC1CCCN(C(=O)Nc2cccnc2N2CCCC2)C1 (stereo not given),Percent Effect,"30 µM, 30.03 µM",4.026%
CS(=O)(=O)NC1CCCN(C(=O)Nc2cccnc2)C1 (stereo not given),Percent Effect,30 µM,-4.572%
CS(=O)(=O)NC1CCCN(C(=O)Nc2cccnc2N2CCCC2)C1 (stereo not given),Percent Effect,"30.3 µM, […]",64.13%
CCOCc1cncc2c1CCN(C(=O)c1cscn1)C2.O=C(O)C(F)(F)F,Percent Effect,"30.3 µM, […]",5.62%
Cc1ccc(C(=O)NC2CCCN(S(C)(=O)=O)C2)c(=O)[nH]1 (stereo not given),Percent Effect,"30.3 µM, […]",4.219%
Cc1ccc(C(=O)NC2CCN(C(C)C)C2)c(=O)[nH]1 (stereo not given),Percent Effect,"30.3 µM, […]",39.11%
Cc1ccc(C(=O)NC2CCN(S(C)(=O)=O)CC2)c(=O)[nH]1,Percent Effect,"30.3 µM, […]",59.71%
CNC(=O)C1CN(c2cc(C)ncn2)CCN1Cc1ccccc1 (stereo not given),Percent Effect,"30.3 µM, […]",-5.457%
CCOC(=O)N1CCN(C(=O)c2cc(-c3ccc(Cl)cc3Cl)on2)CC1,Percent Effect,"30.3 µM, […]",18.25%
CCOC(=O)N1CCN(C(=O)c2cc(-c3ccc(C)cc3)on2)CC1,Percent Effect,"30.3 µM, […]",67.95%
CCOC(=O)N1CCN(C(=O)c2cc(-c3ccccc3F)on2)CC1,Percent Effect,"30.3 µM, […]",-28.98%
Cn1cc(C(=O)N2CC[C@@H]3[C@@H]2CCN3c2ncc(F)cn2)cn1.O=C(O)C(F)(F)F,Percent Effect,"30.3 µM, […]",4.387%
Cc1ccsc1CNC(=O)c1ccc(N2CCOC2=O)cc1,Percent Effect,"30.3 µM, […]",-0.1452%
COc1cccc(COC(C)C(=O)N(C)Cc2nnc3n2CCC3)c1 (stereo not given),Percent Effect,"30.3 µM, […]",-15.17%
Cc1cc(C(=O)NC(COCC(C)C)c2ccco2)no1 (stereo not given),Percent Effect,"30.3 µM, […]",10.39%
COc1ncc(CN(CCN(C)C)Cc2ccc(C)s2)cn1,Percent Effect,"30.3 µM, […]",1.942%
CCNc1ncc(CN(CCN(C)C)Cc2ccc(C)s2)cn1,Percent Effect,"30.3 µM, […]",7.089%
CCc1ccc(CN(CCN(C)C)Cc2ccc(C)s2)nc1,Percent Effect,"30.3 µM, […]",60.62%
